TMEM16A inh = inhibitors of mouse TMEM16A calcium-activated chloride channel; Q8BHY3; normalized B-score (activity score, 25-100; higher = stronger inhibition) at 10 µM; HEK293 TMEM16A/YFP iodide influx fluorescence, ionomycin; AID 588511; hit rate 1.2% among 310,000;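 active = ratio plate-corrected score three or more library SD toward inhibition, starting fluorescence score within five deviations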;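 note: score derived from kinetic fluorescence span divided by baseline fluorescence per well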
Target sequence (Q8BHY3 whole entry, looked up): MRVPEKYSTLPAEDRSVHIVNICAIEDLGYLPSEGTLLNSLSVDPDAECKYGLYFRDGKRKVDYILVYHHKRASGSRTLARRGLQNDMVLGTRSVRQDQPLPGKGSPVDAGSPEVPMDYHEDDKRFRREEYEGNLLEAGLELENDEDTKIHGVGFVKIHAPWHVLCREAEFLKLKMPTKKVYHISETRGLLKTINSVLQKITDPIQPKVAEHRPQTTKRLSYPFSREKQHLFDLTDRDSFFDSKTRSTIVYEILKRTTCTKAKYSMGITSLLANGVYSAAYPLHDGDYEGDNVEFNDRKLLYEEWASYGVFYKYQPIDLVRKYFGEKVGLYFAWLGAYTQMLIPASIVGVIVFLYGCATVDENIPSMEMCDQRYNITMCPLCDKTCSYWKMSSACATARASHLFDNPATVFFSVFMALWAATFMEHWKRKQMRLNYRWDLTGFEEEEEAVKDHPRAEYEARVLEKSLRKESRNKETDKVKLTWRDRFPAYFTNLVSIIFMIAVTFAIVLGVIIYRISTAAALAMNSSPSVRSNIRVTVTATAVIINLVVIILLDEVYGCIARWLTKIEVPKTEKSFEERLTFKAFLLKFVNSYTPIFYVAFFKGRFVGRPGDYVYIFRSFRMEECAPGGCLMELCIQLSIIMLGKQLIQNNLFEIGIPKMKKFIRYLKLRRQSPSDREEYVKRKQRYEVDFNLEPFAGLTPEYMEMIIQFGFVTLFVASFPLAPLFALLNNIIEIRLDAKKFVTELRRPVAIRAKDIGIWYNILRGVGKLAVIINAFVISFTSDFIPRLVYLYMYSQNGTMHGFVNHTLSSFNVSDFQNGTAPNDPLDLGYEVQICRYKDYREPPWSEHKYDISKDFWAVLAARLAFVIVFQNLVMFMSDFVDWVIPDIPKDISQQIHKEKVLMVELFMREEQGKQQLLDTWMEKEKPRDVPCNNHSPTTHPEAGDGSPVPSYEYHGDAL
CHT allo act = allosterically activates the human high affinity choline transporter. Q9GZV3. CHT-expressing cells, membrane potential dye, choline EC20; hits give high values; LV-AA mutant CHT in HEK293 cells. B-score at 10 µM. hit rate 0.49% among 310,000;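 active = initial fluorescence not abnormally high and integrated response B-score, plate-corrected, over 3 SD above library mean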
CHT inh = inhibits the human high affinity choline transporter; Q9GZV3; CHT-expressing cells, membrane potential dye, choline response; hits give low values; B-score at 10 µM; hit rate 0.86% among 310,000; AID 488975;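 active = B-score over 3 SD under the library average, and starting fluorescence ratio not unusually high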;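 note: choline stimulus applied at its EC90 after an EC20 pre-addition; B-score computed on integrated fluorescence ratio after choline addition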
TMEM16A act = mouse TMEM16A channel activation, primary screen; hit rate 0.3% among 340,000; HEK293 TMEM16A/YFP-H148Q/I152L, iodide quench fluorescence; hits give low values; AID 623877; B-score at 10 µM;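 active = fluorescence-ratio B-score plate-corrected deviation score at least 3 library SD below zero, with starting fluorescence score within 5 deviations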;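 note: channel opened by trigger with iodide after compound preincubation; score built on the fluorescence ratio of max minus min over baseline; more negative score means more quench and so TMEM16A activation or potentiation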
CHT activ conf = confirmation of human choline transporter (CHT) activators. shares compounds with CHT allo act. CHT-expressing cells, membrane potential dye fluorescence (FDSS); % of choline EC20–EC90 response window; HEK293 expressing CHT LV-AA mutant; choline added at its EC20. activation, % at 10 µM. hit rate 91% among 2,500. AID 504833;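 active = primary screen active, with duplicate mean activation above negative control mean plus 3 SD, cut at about 11% in these data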
HEK293 MP dye = activity in parental HEK293 cells lacking CHT. ratio readout change at 10 µM, hits read low. membrane potential dye fluorescence (FDSS); measured after EC20 choline addition. shares compounds with CHT allo act. hit rate 62% among 2,500. AID 623908;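 active = duplicate-averaged ratio beyond 3 SD from buffer wells, up or down, though filed actives are nearly all decreases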
Starred values were filed as active, the others as inactive; i = inactive; · = not tested or not shown; ! = a repeat was not active. Shown are actives, neighbours in structure and some others; about 2.4% of the full set was active somewhere.

SMILES	TMEM16A inh	CHT allo act	CHT inh	TMEM16A act	CHT activ conf	HEK293 MP dye
Cc1ccnc2nc(C(=O)OCC(=O)NCCc3ccccc3)nn12	i	i	i	i	·	·
Cc1ccc2ccc[n+](Cc3ccccc3)c2c1	i	7.9*	i	i	90*	-81*
Cc1cc(C)nc(NC(N)=NCCc2ccccc2)n1	·	·	·	i	·	·
CCOC(=O)c1cnc2ccc(OC)cc2c1NCc1ccccc1	i	i	i	i	·	·
Cc1cc(=O)cc(C)n1-c1ccc(F)cc1F	i	i	i	i	·	·
CCOC(=O)C1CCCN(S(=O)(=O)c2ccc3c(c2)CC(C)N3C(=O)C2CC2)C1 (stereo unspecified)	i	i	i	i	·	·
CC(=O)Nc1ccc(S(=O)(=O)N2CCC(NC(=O)c3ccco3)CC2)cc1	i	i	i	i	·	·
COCCNC(=O)c1c(N)n(/N=C/c2cccs2)c2nc3ccccc3nc12	i	i	i	i	28*	i
CCOC(=O)c1c(C)n(C)c2ccc(OCC(O)CN3CCN(C)CC3)cc12 (stereo unspecified)	i	i	i	i	·	·
O=C(CCSc1nnc(-c2ccccc2)o1)N1CCOCC1	i	i	i	i	·	·
Cc1cc(N2CCN(Cc3nc(-c4ccc(F)cc4)oc3C)CC2)cc(C)n1	i	6.8*	i	i	43*	-47*
Cc1ccc(NC2CCCN(C(=O)c3ccc(F)cc3)C2)cc1C (stereo unspecified)	i	i	i	i	·	·
CCOC(=O)c1c(CN2CCOCC2)n(C)c2cc(Br)c(O)c(CN(C)C)c12	i	7.4*!	i	i	45*	-33*
COc1ccc(Nc2c(-c3ccc(C)cc3)nc3cnccn23)cc1	i	i	i	i	49*	-28*
Cc1ccc(NC(=O)c2ccccc2NS(=O)(=O)c2ccc(Cl)s2)cc1	i	i	i	i	·	·
Cc1ccc(C(=O)NCC(=O)OCCOc2ccccc2Cl)cc1	i	i	i	i	·	·
CN1CCN(c2ccccc2NC(=O)c2cccc([N+](=O)[O-])c2)CC1	i	i	i	i	52*	-44*
COc1cccc(CN(C)C(=O)c2cc(S(=O)(=O)NC3CCCCC3)ccc2C)c1OC	·	·	·	i	·	·
Cc1nc2c3cc(Cl)ccc3n(CCN3CCOCC3)c2s1	i	i	i	i	15*	i
CCc1cc(CNC(=O)c2ccc(OC3CCN(CCc4ccccc4)CC3)cc2)on1	i	6.5*	i	i	-4	-25*
CCN1CCC2(CC1)C(C#N)=C(N)Oc1c2sc2nc(C)cc(C)c12	i	6.7*	i	i	39*	i
Cc1cccn2c1nc(=S)n2C(=O)c1ccco1	i	i	i	i	27*	-21*
Cc1cc(Cl)ccc1OC(C)C(=O)NCCc1ccc2c(c1)OCCO2 (stereo unspecified)	i	i	i	i	9	i
Cc1cc(/C=N/NC(=O)c2c(Br)cnn2C)c(C)n1-c1cccc(Br)c1	i	i	i	i	·	·
Cc1cc(C(=O)CSc2nc(N)cc(=O)[nH]2)c(C)n1CC1CCCO1 (stereo unspecified)	·	·	·	i	·	·
SMILES	TMEM16A inh	CHT allo act	CHT inh	TMEM16A act	CHT activ conf	HEK293 MP dye
Cc1ccccc1N(CC(=O)NCC1CCCO1)C(=O)CNS(=O)(=O)c1ccc(F)cc1 (stereo unspecified)	i	i	i	i	·	·
C=CCn1c(-c2ccc(S(=O)(=O)N3CCOCC3)cc2)csc1=Nc1ccccc1	i	i	i	i	·	·
COc1ccc2nc(C)cc(SCC(=O)N3CCCCC3)c2c1	i	i	i	i	32*	-45*
CCCC(c1nnnn1Cc1ccco1)N1CCN(c2cc(Cl)ccc2C)CC1 (stereo unspecified)	i	6.7*	i	i	35*	i
COc1ccc(-n2c(-c3ccc(F)cc3)cnc2SCC(=O)NCc2ccco2)cc1	i	i	i	i	33*	i
O=C1c2nc3cc(-c4ccco4)[nH]n3c(=O)c2CN1Cc1ccccc1	i	7*	i	i	30*	-55*
COc1ccc(-c2nc(CN3CCN(c4ccccc4OC)CC3)c(C)o2)cc1	i	i	i	i	·	·
CC(NC(=O)C1CCN(C(=O)Nc2ccccc2)CC1)c1ccccc1 (stereo unspecified)	i	i	i	i	0	i
CCCCN(CCCC)CC(O)CN(c1cc([N+](=O)[O-])ccc1OC)S(=O)(=O)c1ccccc1 (stereo unspecified)	i	11*	i	i	53*	-45*
CC1CCCC(NC(=O)Cn2cc3c(n2)CCCCC3)C1C (stereo unspecified)	i	i	i	i	·	·
CN1CCN(c2c(F)cc3c(=O)c(C(=O)O)cn4c3c2SCC4)CC1	i	9.9*	i	i	23*	-69*
CCN(CC)CCn1c(NCc2nc3ccccc3n2Cc2ccccc2)nc2ccccc21	i	7.7*	i	i	44*	i
COc1ccc(N2CCN(C(=O)COC(=O)c3cccc(OC)c3O)CC2)cc1	·	·	·	i	·	·
CN1CCN(C=Nc2nc3ccccc3nc2N2CCCC2)CC1	i	6.7*	i	i	26*	-52*
CC(C)C(=O)N1CCN(c2ccccc2NC(=O)c2cccc(Cl)c2)CC1	i	6.6*	i	i	18*	i
CC1=Nc2cccc3cccc(c23)N1C	i	7.4*	i	i	59*	-71*
CCOc1ccc(CCNC(=O)c2sc3nc4n(c(=O)c3c2C)CCC4)cc1	i	i	i	i	·	·
CCC(=O)Nc1cccc(-c2nc3ncccc3o2)c1C	i	i	i	i	·	·
CN1CCN(c2ccccc2NC(=O)c2ccc(OCc3ccccc3)cc2)CC1	i	i	i	i	27*	-33*
OC(C#CCCN1CCCCC1)(c1ccccc1)C1CCCCC1 (stereo unspecified)	i	7.5*	i	i	18*	i
Cc1cc(C)cc(-n2c(C)cc(/C=N/NC(=O)CN(c3c(C)cccc3C)S(C)(=O)=O)c2C)c1	i	i	i	i	·	·
Cc1cccc(-n2cc(CNCCc3nc(C)cc(C)n3)c(-c3cccc(F)c3)n2)c1	i	i	i	i	·	·
Cc1cc(O)ccc1NC(=O)c1ccccc1	i	i	i	i	·	·
COCCCNc1cc(C)nc2ccccc12	i	i	i	i	56*	-68*
O=[N+]([O-])c1ccc(Cl)c(C[n+]2cccc3ccccc32)c1	i	i	i	i	54*	-46*
Brc1c(-c2ccc3c(c2)OCO3)nc2ncccn12	i	6.3*	i	i	45*	-46*
COc1ccc(N=Cc2ccc(-c3ccccc3)o2)cc1	i	i	i	i	·	·

Source: PubChem
